The source made the active and inactive calls. Calls come from the whole dose curve; as a rule, active = well fitted curve in the direction sought with a large enough effect; inactive = no such curve, though single readings can be large or run the other way.

Sequence of Pyruvate kinase PKM (Homo sapiens) (P14618 whole entry, looked up, canonical isoform): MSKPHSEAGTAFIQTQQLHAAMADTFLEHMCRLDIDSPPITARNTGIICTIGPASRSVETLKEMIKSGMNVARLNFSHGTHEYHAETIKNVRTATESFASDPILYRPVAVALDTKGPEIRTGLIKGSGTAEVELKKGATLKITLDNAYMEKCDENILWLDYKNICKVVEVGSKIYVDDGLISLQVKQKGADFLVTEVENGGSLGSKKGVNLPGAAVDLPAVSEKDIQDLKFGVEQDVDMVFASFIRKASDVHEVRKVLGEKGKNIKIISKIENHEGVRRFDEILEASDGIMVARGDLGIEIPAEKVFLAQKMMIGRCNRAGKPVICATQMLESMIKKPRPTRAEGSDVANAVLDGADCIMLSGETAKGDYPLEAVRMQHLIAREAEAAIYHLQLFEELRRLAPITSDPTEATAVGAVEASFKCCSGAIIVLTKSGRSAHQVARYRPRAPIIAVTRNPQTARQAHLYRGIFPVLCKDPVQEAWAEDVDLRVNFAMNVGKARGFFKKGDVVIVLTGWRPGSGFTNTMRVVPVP

The target in this assay is Pyruvate kinase PKM (Homo sapiens) (UniProt P14618). Kind of assay: qHTS for Activators of Human Muscle Isoform 2 Pyruvate Kinase: Extended Characterization Using A Lactate Dehydrogenase (LDH) Assay Probe 2. To be noted: purified hPK-M2, LDH-coupled NADH fluorescence kinetic. The text has this:
Human pyruvate kinase muscle 2 (hPK-M2)enzyme was supplied as a highly purified (>95% pure) preparation from Harvard Medical School and a secondary assay was used to evaluate compounds. This assay couples the formation of pyruvate from hPK-M2 using lactate dehydrogenase (LDH) and NADH. The depletion of NADH is followed in a fluorescent-based kinetic assay that follows the formation of pyruvate to lactate, as catalyzed LDH (described by Hannaert et al., 2002)1 Pyruvate kinase substrates, PEP and ADP, were present in the assay at 0.1 mM and 4 mM respectively. In this kinetic assay initial rates were determined by following the fluorescence of NADH depletion. NIH Chemical Genomics Center [NCGC] NIH Molecular Libraries Probe Centers Network [MLPCN] MLPCN Grant: MH085679 Assay Submitter (PI): Matthew G. Vander Heiden, Harvard Medical School
Three uL of substrate mix (final concentration, 50 mM Tris-Cl pH 8.0, 200 mM KCl, 15 mM MgCl2, 0.1 mM PEP, 4.0 mM ADP, and 0.2 mM NADH) was dispensed into black-solid 1536 well plates. 23 nL of compounds were delivered by a pin tool and 1 uL of enzyme mix (final concentrations, 10 nM hPK-M2 and 1 uM of LDH) was added. Plates were immediately placed in ViewLux (Perkin Elmer) and NADH fluorescence was determined at 30 second exposure intervals for between 3 and 6 minutes. Data were normalized to the uninhibited and EC100 activation using known activators such as fructose-bis-phosphate.
As for `COc1cccc(Cn2ncc3c4sc(S(C)=O)cc4n(C)c3c2=O)c1` (stereo not drawn), the Potency was 410 nM (active).

As to `O=S(=O)(c1ccc2c(c1)OCCO2)N1CCN(S(=O)(=O)c2c(F)cccc2F)CC1`, the Potency is 178 nM (active). Consider `Cc1ccc(NS(=O)(=O)c2ccc3c(c2)CCC(=O)N3)cc1C`, for which the Potency was 146 nM (active).

For the origin of these results see PubChem BioAssay AID624389 (National Center for Advancing Translational Sciences (NCATS), 2012).
